According to ChEMBL document CHEMBL3988442, “University of Dundee, Small-Polar-MMV Screening Library” (2021):
Several values for one entry are separate records, joined by “and”; a condition that tells them apart may be missing. Equal entries are not always repeated. Out of some 38,000 compounds screened, about 1,200 (3.2%) showed an effect of 50% or more. The median lay at about -58%. The sample as a whole holds a higher share of strong results than the screen did.

System: Plasmodium falciparum
Test: Calibr Malaria Delayed Death Assay SOP
Assay type: functional, organism-based
Parameters: scale not given: in the data most compounds retested in dose-response had high values
Conditions: concentration 4.99e-06 (unit not given; other assays of the set use mol/L)

Structure (SMILES)	Percent Effect [%]	Percent Effect (4.99 µM)
COc1c(CNCCc2c[nH]c3cc(F)ccc23)c(C)nn1C	49.69	–
CCn1cc(CN2CCN(Cc3cc(C)cc(C)c3)C(=O)C2)cc1C#N	66.78	–
NC(=O)N1C[C@H](NC(=O)c2cscn2)[C@@H]2OCCC[C@@H]21	-29.66	–
O=C(c1ccnn1-c1ccc2ccccn12)N1CCOCC1	-129.8	–
O=C(Cc1ccccn1)N1C[C@H]2CCC[C@@]2(COc2ccccn2)C1	-9.537	–
O=C(CNc1cc(-n2cnnn2)ccc1F)Nc1ccccc1Cl	-49.6	–
O=C(COc1coc(CN2CCCC2)cc1=O)Nc1ccc(Cl)c(Cl)c1	-65.99	–
COCCS(=O)(=O)NC(C)c1ccccc1Cl (stereo not drawn)	-65.19	–
Cc1cnc(N2C[C@@H]3CN(Cc4ccco4)CCC[C@]3(C(=O)O)C2)nc1.O=C(O)C(F)(F)F	-71.37	–
CCN1CCC2(CC1)CC(CC(=O)N(C)C)c1ccc(F)cc12 (stereo not drawn)	-67.07	–
CN(C(=O)CSc1ccccn1)C1CCCN(CCc2ccccc2)C1 (stereo not drawn)	-11.51	–
Cc1nn2cccnc2c1C(=O)N1CCCC(n2cccn2)C1 (stereo not drawn)	-26.13	–
COc1ccc(-c2csc3c2c(N)nc(=O)n3CCCN(C)C)cc1	54.04	–
Cc1cccc2c(CCNC(=O)NCCC[S+](C)[O-])c[nH]c12 (stereo not drawn)	-83.64	–
CC(C)CC(NC(=O)c1ccn(C)c(=O)c1)c1ccccc1 (stereo not drawn)	-106.6	–
CC(NCCn1cccn1)c1cc(F)ccc1F (stereo not drawn)	0.142	–
Cc1cccc(C)c1OC1CN(C(=O)C2CC(=O)N(C(C)(C)C)C2)C1 (stereo not drawn)	-9.651	–
CCOC(=O)C1(CCOC)CCN(Cc2nccn2CC)CC1	-18.48	–
Cc1cc(CN2CCN(C(=O)C(C(C)C)n3cncn3)CC2)no1 (stereo not drawn)	-20.49	–
Cc1nc(CNCC(C)c2nc3ccccc3o2)cs1 (stereo not drawn)	-114.5	–
COc1ccccc1OCCNC1CCCN(Cc2noc(C)n2)C1 (stereo not drawn)	19.3	–
Cc1cc(NC(=O)CCN2CCCCC2Cn2cccn2)no1 (stereo not drawn)	-23.88	–
CCOc1ccccc1CN(CC)Cc1ccc(S(C)(=O)=O)cc1	-21.06	–
Cc1nc(C)n(CC2CCCN2CCCc2nc3ccccc3o2)n1 (stereo not drawn)	-41.56	–
COCc1cc(N2CCOC(c3ccc(Cl)cc3)C2)ncn1 (stereo not drawn)	9.167	–
Cc1[nH]c(=O)[nH]c(=O)c1CN1CCCC(CCc2ccccc2)C1 (stereo not drawn)	-20.63	–

Structure (SMILES)	Percent Effect [%]	Percent Effect (4.99 µM)
CN(Cc1ccccn1)C1CCC[C@@H]2CN(CC3CC3)C[C@H]12.O=C(O)C(F)(F)F.O=C(O)C(F)(F)F (stereo partly drawn)	68.03	–
O=C(COCC(=O)N(c1ccccc1)c1ccccc1)N1CCCCC1	-158.5	–
CCN1CCC(CNS(=O)(=O)N2CCc3ccccc3C2)C1 (stereo not drawn)	54.33	–
Cc1ccc(CN2CCC3(CCCN(C(=O)N(C)C)C3)C2)cc1 (stereo not drawn)	-64.1	–
Cc1cc(S(=O)(=O)NCC2CNCCOC2)c(C)cc1Cl (stereo not drawn)	75.13	–
O=C(c1cccnc1)N1CCC2(CC1)CCN(Cc1ccccn1)C2=O	-24.21	–
COc1ccccc1OCCC(=O)NC1CCc2nc(C)cn2C1 (stereo not drawn)	-82.15	–
CC(=O)N1CC[C@H]2[C@H](C[C@@H](CN3CCCC3)N2c2nccs2)C1.O=C(O)C(F)(F)F.O=C(O)C(F)(F)F	-53.97	–
Cc1nc(C(C)C)sc1C(=O)NCCSc1nccn1C	-107.8	–
CC(CO)(NC(=O)NCCc1ccc(Br)s1)C1CC1 (stereo not drawn)	-76.18	–
O=S(=O)(Cc1cccc(F)c1)NCC(O)Cc1ccccc1 (stereo not drawn)	-87.6	–
Cc1ccc([C@]2(O)CC[C@H]3CN(Cc4ccc(Cl)cc4Cl)C[C@H]32)nc1	64.98	–
CN1CCCC1CCn1ccnc1-c1nc(-c2ccccc2)no1 (stereo not drawn)	57.38	–
Cc1cccc(C(=O)N2CCCn3cnc(CN4CCCC4=O)c3C2)n1	-0.7301	–
CC1CCCN(C(=O)CNC(=O)c2ccoc2)C1 (stereo not drawn)	-96.13	–
CCCS(=O)(=O)NCCc1ncc(CC)s1	-128.9	–
Cc1noc(Cl)c1CCC(=O)N1CCc2sccc2C1	53	–
O=C(O)C(F)(F)F.O=C(O)C(F)(F)F.O=S(=O)(C1CC1)N1CCC2(CCCN(Cc3ccccn3)C2)C1 (stereo not drawn)	8.867	–
COCCC1COC2(CCN(C(=O)c3cccn3C)CC2)C1 (stereo not drawn)	-157.5	–
CN(Cc1cccnc1)[C@@H]1CN(c2ccccn2)[C@@H]2CCCO[C@H]12	-39.6	–
c1ccc(C2(CNCc3cnc(N4CCOCC4)nc3)CC2)cc1	-24.34	–
O=C(C1CCOC1)N1C[C@H]2CN(Cc3ccncc3)C(=O)[C@H]2C1.O=C(O)C(F)(F)F (stereo partly drawn)	-110.3	–
CC1CCN(CC2(O)CCCN(Cc3cccc(F)c3F)C2=O)CC1 (stereo not drawn)	-78.62	–
Cc1nc(CSCc2ccc(OCC(F)(F)F)nc2)no1	-117.9	–
COc1cccc(CCC2CCCN(C(=O)c3ccccn3)C2)c1 (stereo not drawn)	-27.65	–
O=C(CCc1ccccc1)N1CCCCC1Cn1cccn1 (stereo not drawn)	-77.88	–

Structure (SMILES)	Percent Effect [%]	Percent Effect (4.99 µM)
CC(C)c1nn(C)c(N2CCOCC2)c1CNCc1cscn1	-74.61	–
CC(C)S(=O)(=O)CCN1CCN(C(C#N)c2ccccc2)CC1 (stereo not drawn)	-69.53	–
CN(C)c1ncc(CNC(=O)Nc2ccc(C(F)(F)F)cc2)n1C	68.14	–
CCn1ncnc1C(C)Nc1cc(C)c2ccc(SC)cc2n1 (stereo not drawn)	-98.68	–
CCCc1ccc(OCCNCc2ccco2)c(OC)c1.Cl	50.1	–
CCc1[nH]c2ccc(CNC(=O)c3cnc(N)nc3C)cc2c1C	-136.6	–
CC1c2ncc(Cn3cccn3)n2CCN1S(C)(=O)=O.O=C(O)C(F)(F)F (stereo not drawn)	-110.2	–
O=C1CC(c2ccccc2)c2cnn(C3CCCC3)c2N1 (stereo not drawn)	-174.4	–
NC(=O)C1CCN(C(=O)NC2CCN(CC3CCCC3)C2)CC1 (stereo not drawn)	-59.5	–
CCS(=O)(=O)N1CCN(Cc2cccnc2)c2nc(C)ccc2C1.O=C(O)C(F)(F)F.O=C(O)C(F)(F)F	2.753	–
CN(Cc1cc2cc(F)ccc2[nH]1)C(=O)C1CC(=O)N(C2CCCC2)C1 (stereo not drawn)	12.79	–
Cc1cccnc1[C@H](C)NC(=O)c1cccc(CC2CCNCC2)c1	7.759	–
Cc1ccc(C(=O)N2CCOCC3(CCN(C4CCOCC4)C3)C2)o1.O=C(O)C(F)(F)F (stereo not drawn)	-106.4	–
O=C(COc1ccc(Cl)cc1)N1CCOCC1c1ncon1 (stereo not drawn)	-73.82	–
CCN1Cc2ccccc2CC2(CCN(CC(=O)O)CC2)C1=O.O=C(O)C(F)(F)F	-102.3	–
O=C(NCCNc1cncc(Br)c1)c1ccc(O)cc1	50.22	–
Cc1ccc(CN2CCC3(CC2)CC3CN(C)Cc2cccnc2)o1.O=C(O)C(F)(F)F.O=C(O)C(F)(F)F.O=C(O)C(F)(F)F (stereo not drawn)	69.86	–
Cc1cc(C[C@@H]2CCC[C@H]2NCc2ccccc2F)on1.O=C(O)CC(O)(CC(=O)O)C(=O)O	-9.902	–
O=c1c2ccc(Cl)cc2ncn1CCCN1CCCCC1CO (stereo not drawn)	-12.14	–
CC(C)(CN1CCC2(CCOCC2)CC1)N1CCOCC1	-173.8	–
O=C(c1occc1CN1C(=O)Cc2ccccc21)N1CC(O)C1	-91.69	–
COC(=O)NCC(=O)NCC(C)(C)c1cccc(C(F)(F)F)c1	46.67	–
CCc1noc(C)c1C(=O)N1CCC2(CCCN(CC(C)(C)C)C2=O)C1 (stereo not drawn)	–	-34.55% and -37.04%
Cc1nnc(NC(=O)CN2CCOC(Cn3cccn3)C2)s1 (stereo not drawn)	-152.2	–
COCCN(Cc1sccc1C)C(=O)C1CCCN(C(N)=O)C1 (stereo not drawn)	-77.34	–
CS(=O)(=O)NC1CC2(CCN(CCF)CC2)Oc2ccccc21.O=C(O)C(F)(F)F (stereo not drawn)	-76.24	–

Structure (SMILES)	Percent Effect [%]	Percent Effect (4.99 µM)
O=C(Cc1cccc2ccccc12)N1CCC(Nc2cccnn2)CC1	-77.23	–
COc1ccccc1OCCN(C)c1cc(C)nc(N)n1	69.29	–
O=C1NCCCC12CCN(S(=O)(=O)N1CCOCC1)C2 (stereo not drawn)	-32.12	–
O=C(NCCc1ccncc1)c1ccc(S(=O)(=O)NC2CCC2)cc1	-25	–
O=C(C(CNCc1cccc(O)c1)c1ccccc1)N1CCOCC1 (stereo not drawn)	-54.71	–
CCC(=O)N1CCC[C@]2(C(=O)N(C)C)CN(c3ccccn3)C[C@@H]2C1.O=C(O)C(F)(F)F	-7.405	–
c1ccc(-c2cnc(CN3CCn4c(nnc4C4CC4)C3)o2)cc1	-11.2	–
CCN1CCO[C@@H]2CN(S(=O)(=O)c3cccs3)CC[C@@H]2C1.O=C(O)C(F)(F)F	37.95	–
Cc1nc2c(c(NCc3nc4ccccc4s3)n1)CCNCC2	71.13	–
CCC(O)Cn1cc(C2=CCN(Cc3ccc(OC)cc3)CC2)cn1 (stereo not drawn)	67.35	–
CCn1nc(C)c2nc(C(C)C)nc(N3CCC(O)CC3)c21	-68.6	–
N#Cc1cccc(OCCN2CCCC2C(=O)N2CCSCC2)c1 (stereo not drawn)	50.57	–
Cc1ccc(C(CNCc2cccnc2)N2CCOCC2)s1 (stereo not drawn)	-2.804	–
O=C1NC(C(=O)NCc2cccnc2Oc2ccc(F)c(F)c2)CO1 (stereo not drawn)	-127.9	–
CCC(NCc1ccccc1)c1ccccc1OCC(=O)NC (stereo not drawn)	63.6	–
COC(C)(CNS(=O)(=O)c1cn(C)cn1)c1ccccc1F (stereo not drawn)	-43.86	–
COc1ccc(CCC(C)Nc2cccc(SC)c2)cc1 (stereo not drawn)	-91.4	–
Cc1cccc(NC(=O)C2(n3cnnn3)CCCCC2)n1	-65.2	–
CCCn1nc2c(cc1=O)CN(Cc1nc(-c3ccoc3)no1)CC2	-48.33	–
Cc1nc(C2CCCN2C(=O)CCOCc2ccccc2)no1 (stereo not drawn)	-117.2	–
O=C(O)C(F)(F)F.O=C(O)C(F)(F)F.c1cc(CN2CC[C@H]3CO[C@H](CN4CCOCC4)[C@H]3C2)cs1	-2.124	–
CC(C)COCCC(=O)NCCC(=O)N1CCN(c2ccccn2)CC1	-146.7	–
COC[C@@]12CCO[C@@H]1CCN(C(=O)Cc1ccc(C)cc1)C2	-64.19	–
O=C(O)C(F)(F)F.c1cnc(N2CCCC3(COCCN(CC4CC4)C3)C2)nc1 (stereo not drawn)	37.44	–
CC1CC(=O)c2cc(C(=O)N3CCc4ccccc43)c(=O)[nH]c2C1 (stereo not drawn)	-103.7	–
